Screening results: PubChem BioAssay, National Center for Advancing Translational Sciences (NCATS)
PI4K2A inh: qHTS for small molecular inhibitors of PI4K2A; Phosphatidylinositol 4-kinase type 2-alpha (Homo sapiens), Q9BTU6; purified PI4K2A, ADP-Glo luminescence, 1 h; active compounds read low; activity change, negative = inhibition, % at 76.9 µM; 420,000 tested, 0.13% active; AID 1346378, 2018; in the data active = activity change below about -50%; inconclusive = mostly about -30% to -49%;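 note: -100% = wells without enzyme as full effect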
Target sequence (Q9BTU6 whole entry, looked up): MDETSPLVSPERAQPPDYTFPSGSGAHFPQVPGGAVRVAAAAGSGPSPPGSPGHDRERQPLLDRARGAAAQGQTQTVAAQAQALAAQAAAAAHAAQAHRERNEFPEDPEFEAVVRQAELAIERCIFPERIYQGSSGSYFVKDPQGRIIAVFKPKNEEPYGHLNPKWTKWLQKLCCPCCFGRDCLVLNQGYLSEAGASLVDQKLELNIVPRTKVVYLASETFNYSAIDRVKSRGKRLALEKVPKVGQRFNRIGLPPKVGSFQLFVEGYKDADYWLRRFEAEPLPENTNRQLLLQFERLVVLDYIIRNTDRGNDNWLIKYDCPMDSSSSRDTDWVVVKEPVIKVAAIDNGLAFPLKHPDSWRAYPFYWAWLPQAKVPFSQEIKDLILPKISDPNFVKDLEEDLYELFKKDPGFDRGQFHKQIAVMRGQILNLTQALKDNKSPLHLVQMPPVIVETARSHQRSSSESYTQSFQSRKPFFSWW
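In this quantitative HTS, ADP production by PI4K2A was quantified luminescently after 1 h at ambient temperature; 100 microM adenosine served as plate-quality control.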
miR-21 reporter: qHTS Assay for Modulators of miRNAs and/orActivators of miR-21. 340,000 tested, under 10 active. Potency, µM (titrated, usually from 38.3 µM), inactives show at the top dose activity change, positive = activation, hits mostly activators. HeLa miR-21 FLuc reporter, luciferase, 48 h;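 note: % of control where 0% means no effect; miR-21 action dims this reporter so a rising signal means less miR-21 action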
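HeLa cells endogenously expressing miR-21, stably carrying CMV-driven firefly luciferase with a downstream miR-21 binding site, 2000 cells/well. Titrations up to approximately 40 uM, 48 hours; luciferase luminescence read.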
Nrf2 activator: qHTS of Nrf2 Activators; AREc32 ARE-luciferase reporter (MCF7-derived line), luminescence, 24 h; Potency, µM (doses to about 46.1 µM), inactives show at the top dose activation, actives largely listed as activators; 410,000 tested, 0.31% active; AID 624171, 2012; note: potency is the fitted concentration of half-maximal effect; % of control where 0% means no effect; nearly all actives have a fitted effect of over 65% in size
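Each well held 1000 AREc32 cells, which were incubated with compound for 24 hr at 37 deg C after overnight attachment, and ARE reporter activity was quantified by firefly luciferase luminescence.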
GALK inhibitor: qHTS Assay for Inhibitors of Human Galactokinase (GALK); P51570; Purified GALK, Kinase-Glo residual ATP luminescence; Potency, µM (highest dose often 57.5 µM), without a hit: at the highest dose activity change, negative = inhibition, usual class: inhibitors; 270,000 tested, 0.007% active; note: potency is the fitted concentration of half-maximal effect; % is set by controls: 0 for no effect and ±100 for the full control effect
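ATP-depletion format; final 35 uM ATP, 100 uM D-galactose, 5 nM enzyme; pH 8.0 HEPES/Mg2+ buffer; 60 min RT; luminescence read 10 min after detection reagent.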
Nrf2 block: Nrf2 qHTS screen for inhibitors | Potency, µM (titrated, usually from 46 µM), for the others: top-dose activity change, negative = inhibition, usual class: inhibitors | 360,000 tested, 2.1% active | A549 ARE-Fluc reporter, luciferase luminescence, 18-24 h; note: potency is the fitted concentration of half-maximal effect; % is set by controls: 0 for no effect and ±100 for the full control effect; nearly all actives have a fitted effect of over 60% in size
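A549 ARE_Fluc cells, 5000/well, 5% FBS OPTI-MEM; compounds in dose-response, 18-24 h at 37 °C/5% CO2; CellTiter-Fluor viability read (Ex 405/Em 525), then BugLite luciferase luminescence = Nrf2 activity.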
A549 tox-1: Nrf2 qHTS screen for inhibitors: counterscreen for cytotoxicity | Potency, µM (top dose mostly 46 µM), without a hit: top-dose activity change, negative = cytotoxicity, usual class: inhibitors | AID 504648, 2011 | 390,000 tested, 0.16% active | A549 ARE-Fluc cells, CellTiter-Fluor viability, 18-24 h; note: potency is the fitted concentration of half-maximal effect; % is set by controls: 0 for no effect and ±100 for the full control effect
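Cytotoxicity counterscreen: CellTiter-Fluor fluorescence was measured in A549 ARE_Fluc cells after 18-24 h of compound exposure in a concentration series. The subsequent BugLite luminescent read reports ARE-luciferase activity.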
FLuc counter 3: Nrf2 qHTS screen for inhibitors: Purified Fluc Biochemical Counterscreen for Hit Validation; shares compounds with Nrf2 block; purified firefly luciferase, luminescence inhibition; Potency, µM (titrated, usually from 57.5 µM), for the others: top-dose activity change, negative = inhibition, actives largely listed as inhibitors; 1,400 tested, 4% active; note: potency is the fitted concentration of half-maximal effect; % is set by controls: 0 for no effect and ±100 for the full control effect; nearly all actives have a fitted effect of over 65% in size
A549 tox-2: Nrf2 qHTS screen for inhibitors: A549 ARE-Fluc Cytotoxicity Counterscreen for Hit Validation | shares compounds with Nrf2 block | A549 ARE-Fluc cells, cytotoxicity counterscreen | Potency, µM (titrated, usually from 46.1 µM), for inactives: top-dose activity change, negative = cytotoxicity, most hits filed as inhibitors | 1,400 tested, 2% active | AID 720523, 2013;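 note: potency is the fitted concentration of half-maximal effect; cells exposed to compounds for 18 to 24 hours; % is set by controls: 0 for no effect and ±100 for the full control effect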
ARE-Fluc inh: Nrf2 qHTS screen for inhibitors: Nrf2 A549 ARE-Fluc Confirmation Assay for Hit Validation; Potency, µM (top dose mostly 46.1 µM), inactives show top-dose activity change, negative = inhibition, hits mostly inhibitors; shares compounds with Nrf2 block; A549 ARE-firefly luciferase reporter, luminescence; 1,400 tested, 74% active; note: potency is the fitted concentration of half-maximal effect; % is set by controls: 0 for no effect and ±100 for the full control effect; nearly all actives have a fitted effect of over 65% in size
* marks the source's active call; other numbers are inactive results. Shown are actives, neighbours in structure and some others; about 2.2% of the full set was active somewhere. Unless noted, calls come from the whole dose curve; as a rule, active = well fitted curve in the direction sought with a large enough effect; inconclusive = small, poorly fitted or top-dose-only effect, or another doubt; inactive = no such curve, though single readings can be large; an effect the other way counts as inactive or inconclusive.

`Cc1ccc(C(=O)Nc2cccnc2)cc1S(=O)(=O)N1CCCCCC1` gave PI4K2A inh -3, miR-21 reporter -8%, Nrf2 activator -1%, GALK inhibitor -7%, Nrf2 block -3% and A549 tox-1 -3%.
N#Cc1ccccc1NC(=O)COC(=O)c1cccs1 was read as PI4K2A inh -2, Nrf2 activator 21%, Nrf2 block inconclusive and A549 tox-1 2%.
CC(=O)N1CCCC1c1nc2ccccc2n1Cc1ccccc1C (stereo unspecified) was read as PI4K2A inh 0, miR-21 reporter inconclusive, Nrf2 activator 1%, Nrf2 block 3.3µM*, A549 tox-1 inconclusive, FLuc counter 3 1%, A549 tox-2 -7% and ARE-Fluc inh 18%.
Cn1c(N2CCN(S(=O)(=O)c3ccc(F)cc3)CC2)nc2ccccc21 was read as PI4K2A inh 1, miR-21 reporter -4%, Nrf2 activator 0%, GALK inhibitor 5%, Nrf2 block inconclusive and A549 tox-1 -3%.
`Clc1ccc(-n2c(SCc3cccc4ccccc34)nnc2-c2cccnc2)cc1` gave PI4K2A inh 1.
For Cc1ccc(C(=O)Oc2ccccc2N2C(=O)C3CCCCC3C2=O)cc1 (stereo unspecified) the results were PI4K2A inh 3, miR-21 reporter -21%, Nrf2 activator -2%, GALK inhibitor -1%, Nrf2 block 1.3µM*, A549 tox-1 8%, FLuc counter 3 -2%, A549 tox-2 0% and ARE-Fluc inh 3.3µM*.
For CC(=O)OCC(=O)[C@@]1(O)CC[C@H]2[C@@H]3CCC4=CC(=O)CC[C@]4(C)[C@H]3[C@@H](O)C[C@@]21C the results were PI4K2A inh 2, miR-21 reporter -26%, Nrf2 activator -1%, GALK inhibitor 0%, Nrf2 block 0.041µM*, A549 tox-1 -9%, FLuc counter 3 2%, A549 tox-2 -2% and ARE-Fluc inh 0.073µM*.
`O=C(COC(=O)c1ccc[nH]c1=O)Nc1ccc(N2CCCCC2)cc1` gave PI4K2A inh 3, Nrf2 activator -3%, Nrf2 block 2.3µM*, A549 tox-1 -1%, FLuc counter 3 11µM*, A549 tox-2 -1% and ARE-Fluc inh 4.1µM*.
For O=c1c2[nH]c3ccccc3c2ncn1Cc1ccco1 the results were PI4K2A inh -19, miR-21 reporter -8%, Nrf2 activator 9%, GALK inhibitor -3%, Nrf2 block 4% and A549 tox-1 -6%.
For CC(=O)O[C@@H]1[C@@H](O)CN[C@@H]1Cc1ccccc1 the results were Nrf2 block 0.23µM*, A549 tox-1 inconclusive, FLuc counter 3 3%, A549 tox-2 inconclusive and ARE-Fluc inh 0.33µM*.
Screening COc1cc(C(=O)N/N=C/c2ccc(OC(=O)c3ccccc3Cl)c(OC)c2)ccc1O returned PI4K2A inh -2, miR-21 reporter 4%, Nrf2 activator 3%, GALK inhibitor -2%, Nrf2 block 1.5µM*, A549 tox-1 -2%, FLuc counter 3 0.54µM*, A549 tox-2 2% and ARE-Fluc inh 0.92µM*.
